These results are taken from PubChem BioAssay AID624483 (NMMLSC, 2012).

Values joined by “and” are separate entries in the source; they are usually repeats but may differ in a detail not shown here. Equal values may be shown once. Hit rate of the full screen: of about 360,000 compounds, about 11,000 (3.1%) were called active. Roughly 2% stayed inconclusive and do not appear here. Many of the other results were omitted from the sample, so actives are more common in it than they were. Unmarked numbers belong to inactive results. Cut-off read from the data, not from the text of the source: active = fluorescence intensity above about 16000; inconclusive = no clear call, values can overlap the other calls; inactive = below that.

The assay can be described thus: counter-screen for toxin protease inhibitors: compound fluorescence, primary screen, artefact control for toxin protease inhibitor project, biochemical, multiplex microsphere, HTS (AID 624483). Conditions: compound autofluorescence counterscreen, microsphere flow cytometry; stronger effect = higher value.
For `CC1(C)OC(=O)C2=C(C[C@@H](C3CC3)O[C@H]2CCc2cccc(Cl)c2)O1`, the fluorescence intensity was 6150.

Take `COc1cccc(N2CCN(C3CC(=O)N(c4ccc(Cl)cc4)C3=O)CC2)c1` (configuration not stated): the fluorescence intensity is 2900.

With `O=C(NC1CCCC1)C1c2ccccc2OCC(=O)N1Cc1ccccc1` (configuration not stated), the fluorescence intensity is 5910.

Turning to `CCCCn1c(N)c(N(CC)C(=O)/C=C/c2ccco2)c(=O)[nH]c1=O`, the fluorescence intensity is 3280.

On to `CN(C)S(=O)(=O)c1ccc(C(=O)NCCN=C2NS(=O)(=O)c3ccccc32)cc1`, for which the fluorescence intensity was 3720.

Turning to `CC1(C)CC(=O)C=C(NCc2ccncc2)C1`, the fluorescence intensity is 16700 (active).

Turning to `CCc1cc(=O)oc2cc(C)cc(OCC(=O)N3CCC[C@@H]3C(=O)O)c12`, the fluorescence intensity was 5750.

For the compound `CCc1ccccc1NC(=O)CN1CCN(C(=O)c2cc(C3CC3)nn2-c2ccccc2)CC1`, the fluorescence intensity is 3950.

Turning to `Cc1cccc(-n2ncc(C#N)c2-n2cccc2)c1`, the fluorescence intensity was 19100 (active).

Consider `Cc1ccc(S(=O)(=O)C(C#N)c2nc3ccccc3nc2N2CCCC2)cc1C` (configuration not stated), for which the fluorescence intensity was 19400 (active).

In the case of `O=C(O)c1ccccc1-c1cccc2nncn12`, the fluorescence intensity was 3820.

With `O=C(Nc1cccc(C(=O)N2CCCC2)c1)c1ccccc1`, the fluorescence intensity was 23500 (active).

For `O=C(NCc1cccc(C(F)(F)F)c1)c1ccc2sc(COCCO)nc2c1`, the fluorescence intensity is 3760.

With `Cc1ccccc1S(=O)(=O)N1[C@@H](c2cccc(Cl)c2)C(C(=O)OC(C)(C)C)=CC[C@H]1c1ccc(Cl)cc1`, the fluorescence intensity was 4430.

As for `COc1ccccc1N1CCN(Cc2cc(OC)c3c(c2)OCO3)CC1`, the fluorescence intensity is 3350.

For `O=C(NCCCn1ccnc1)c1cc(-c2ccccc2)on1`, the fluorescence intensity was 3190.

Regarding `C[C@H]1CN([C@@H](C)CO)C(=O)CCCn2cc(nn2)CO[C@@H]1CN(C)C(=O)Nc1ccccc1`, the fluorescence intensity is 2950.

Take `CN(C)S(=O)(=O)N1CCN(c2ccc([N+](=O)[O-])cc2)CC1`: the fluorescence intensity is 4070.

As for `NS(=O)(=O)c1ccc(NS(=O)(=O)/C=C/c2ccccc2)cc1`, the fluorescence intensity was 7650.

As for `O=C(c1cc(COc2ccc(F)cc2F)on1)N1CCOCC1`, the fluorescence intensity was 6230.

`Cc1nnc(SCc2ccc(C(=O)c3ccc(Cl)cc3)o2)n1-c1ccccc1`: the fluorescence intensity was 6940.

In the case of `Cc1c(C=O)c2ccccn2c1C(=O)c1ccncc1`, the fluorescence intensity was 20400 (active).

On to `Cc1ccsc1-c1cc(C(=O)O)c2c(ccc3ccccc32)n1`, for which the fluorescence intensity is 3620.

With `Cc1cc(Br)ccc1NC(=O)CCCOc1cc(=O)n(C)c2ccccc12`, the fluorescence intensity is 3350.

On to `COc1ccccc1CCNC(=O)c1cnccn1`, for which the fluorescence intensity was 16600 (active).

Take `COC(=O)c1ccc2nc(-c3ccc(C)cc3)c(Cc3ccc(OC)cc3C)n2c1`: the fluorescence intensity is 7150.

For the compound `CC(CC(=O)Nc1ccc(F)cc1F)S(=O)(=O)c1ccc2c(c1)NC(=O)CO2` (configuration not stated), the fluorescence intensity is 6050.

On to `COc1ccc(CC(=O)Nc2sc(Cc3ccccc3)c(C)c2C(N)=O)cc1`, for which the fluorescence intensity is 22200 (active).

Take `COc1cnc(SCc2ccc(Cl)c(Cl)c2)nc1Cl`: the fluorescence intensity was 20800 (active).

Turning to `O=C(COC(=O)/C=C/c1ccc(OC(F)F)cc1)NC1CCCCC1`, the fluorescence intensity is 5950.

For `CCCCc1nc(SCC(=O)Nc2nnc(C(C)C)s2)n[nH]1`, the fluorescence intensity is 5330.

Regarding `COCCNc1ncnc2c1ncn2[C@H]1CN(Cc2ccc(OC)cc2)C[C@@H](CO)O1`, the fluorescence intensity is 2990.

As to `COC(=O)CNC(=O)c1ccc2c(c1)S(=O)(=O)c1ccccc1C2=O`, the fluorescence intensity was 2970.

Take `OC(c1ccc(F)cc1)c1ncc(-c2cccc(C(F)(F)F)c2)[nH]1` (configuration not stated): the fluorescence intensity is 2920.

On to `CCOC(=O)C1(C)NC(c2ccco2)C2C(=O)N(c3ccccc3)C(=O)C21` (configuration not stated), for which the fluorescence intensity is 4000.

Consider `Cc1cc(Br)cn2c(Cc3ccccc3C(F)(F)F)c(C3CCCCC3)nc12`, for which the fluorescence intensity is 4420.

`N#CCCN(C(=O)Nc1ccc(Cl)c(Cl)c1)C1CCCCC1`: the fluorescence intensity is 2920.

`CCOC(=O)c1cccc(NC(=O)CCOc2ccccc2)c1`: the fluorescence intensity was 3720.

Take `O=C(c1ccco1)N1CCN(C(=O)C2c3ccccc3Oc3ccccc32)CC1`: the fluorescence intensity was 10300.

With `CC1(C)CC(=O)C/C(=N\NC(=O)c2cccs2)C1`, the fluorescence intensity is 2600.

With `CC(=O)c1nn(-c2ccccc2)c(=Nc2ccccc2)cc1C`, the fluorescence intensity was 4100.

In the case of `O=C(c1ccc(F)cc1)N1CCC(C(=O)N2CCN(S(=O)(=O)c3ccccc3Br)CC2)CC1`, the fluorescence intensity was 6500.

Turning to `CCS(=O)(=O)Nc1cc(C(=O)OC)ccc1C(=O)OC`, the fluorescence intensity was 20300 (active).

With `CC1CCc2c(nc3ncnn3c2Nc2ccc(OC(F)(F)F)cc2)C1` (configuration not stated), the fluorescence intensity was 5260.

As to `NNC(=O)c1ccc(COCC(F)(F)C(F)F)cc1`, the fluorescence intensity was 4020.

With `CS(=O)(=O)N(CC(=O)N1CCc2ccccc2C1)c1ccc(Br)cc1`, the fluorescence intensity is 4000.

As for `Cn1c(Nc2ccc(F)cc2)nc2cc(-c3ccsc3)sc2c1=O`, the fluorescence intensity is 3640.

`O=C(Cn1cc(C(F)(F)F)ccc1=O)N/N=C/c1ccc(Cl)cc1Cl`: the fluorescence intensity was 1980.

With `O=c1[nH]c(=O)n(Cc2ccco2)c2c1C(C(F)(F)F)(C(F)(F)F)N=C(c1ccco1)N2`, the fluorescence intensity is 24800 (active).

In the case of `O=S1(=O)CC(N2CCN(CCO)CC2)CN1Cc1cn(Cc2cccc(Cl)c2)nn1` (configuration not stated), the fluorescence intensity was 5760.

As to `C=C(C)Cn1c(N2CCCC2)nc2c1c(=O)[nH]c(=O)n2C`, the fluorescence intensity is 5030.

With `OC[C@@H]1CN(Cc2cccs2)C[C@H](n2cnc3c(NC4CCCC4)ncnc32)O1`, the fluorescence intensity was 4050.

`COc1ccc2ccccc2c1CNCc1ccccn1`: the fluorescence intensity was 22000 (active).

For the compound `CCC(C)C(CO)NC(=O)/C=C/[C@H]1O[C@@H](n2cnc3c(NC(=O)c4ccccc4)ncnc32)[C@H](O)[C@@H]1O` (some centres not stated), the fluorescence intensity is 4240.

For the compound `Cc1ccc(NS(=O)(=O)c2ccc(C(C)(C)C)cc2)cn1`, the fluorescence intensity is 3470.

With `CCc1nc2nc(C)c(NS(=O)(=O)c3ccc4c(c3)CCCC4)c(=O)n2[nH]1`, the fluorescence intensity was 4030.

Turning to `COc1ccc(C2CC(c3ccccc3)=NN2C(=O)COC(=O)COc2ccccc2)cc1` (configuration not stated), the fluorescence intensity is 4620.

As to `OC1CCCN(c2ncnc3c2nnn3Cc2c(F)cccc2Cl)C1` (configuration not stated), the fluorescence intensity is 4220.

Turning to `Cc1ccc(CN(Cc2cccnc2)C(=S)Nc2cc(Cl)ccc2C)cc1`, the fluorescence intensity is 4690.

As to `COC(=O)c1ccc(C(=O)Nc2cc(Cl)ccc2Cl)cc1NC(=O)c1ccccc1C`, the fluorescence intensity is 23700 (active).

For the compound `COc1ccc(S(=O)(=O)N(C)C)cc1NC(=O)CSc1ncccn1`, the fluorescence intensity was 2020.

Take `COc1ccc(-c2nc(SCC(=O)N3CCCC3)n[nH]2)cc1`: the fluorescence intensity was 5340.

As to `Cc1nc2ccccc2c2oc(C(=O)NCCCN3CCC(C)CC3)cc12`, the fluorescence intensity was 6790.

On to `COc1ccc(NC(=O)CSc2nnc(-c3cccs3)n2Cc2ccco2)cc1OC`, for which the fluorescence intensity is 10300.

As to `COc1ccccc1CNS(=O)(=O)c1ccc(C)cc1`, the fluorescence intensity was 3200.

Turning to `FC(F)(F)Oc1ccccc1C(c1nnnn1C1CCCCC1)N1CCN(C/C=C/c2ccccc2)CC1` (configuration not stated), the fluorescence intensity is 4590.

With `CN(Cc1ccccc1)C(=O)COc1ccccc1`, the fluorescence intensity was 2850.

As to `Cc1nc2c(OCc3ccc(Cl)cc3)cccn2c1N(C)Cc1cccs1`, the fluorescence intensity is 3830.

Take `Cc1ccc(C)c(NC(=O)c2ccc3nccnc3c2)c1`: the fluorescence intensity is 4320.

Take `COc1nc(Oc2ccc(=O)n(C)n2)nc(N(C)C)n1`: the fluorescence intensity is 2790.

For `Cc1ccc(CNC(=O)CSc2nnc3c(n2)[nH]c2ccc(F)cc23)cc1`, the fluorescence intensity is 5580.

With `Nc1nnc(SCC(=O)Nc2ccc3nc(SCC(=O)Nc4ccccc4)sc3c2)s1`, the fluorescence intensity is 2450.

Regarding `Cc1ccc(C(=O)O)c(NC=O)c1OCc1ccccc1`, the fluorescence intensity is 4160.

Consider `COCCCn1cc(CN2CC(N(C)C)CS2(=O)=O)nn1` (configuration not stated), for which the fluorescence intensity is 4380.

Regarding `C=CCn1c(CC(=O)Nc2cccc(OC)c2)nnc1SCC(=O)NC1CCCCC1`, the fluorescence intensity is 21000 (active).

`O=S(=O)(NC1CC2CCC1C2)c1ccc(Cl)cc1` (configuration not stated): the fluorescence intensity was 3140.

For the compound `COc1ccc(-c2nc3cnccn3c2NC2CCCCC2)cc1-c1cccc(Cl)c1`, the fluorescence intensity is 6580 and 3860.

As to `COc1ccc(-c2nc3cc(C)ccn3c2NC2CCCCC2)cc1SC1CCCCC1`, the fluorescence intensity is 20700 (active) and 26600 (active).

For the compound `COc1cc(/C=C/CNC[C@H]2O[C@@H](n3cnc(C(N)=O)n3)[C@H](O)[C@@H]2O)ccc1O`, the fluorescence intensity was 3180.

`Cn1c(Cc2cccs2)nnc1SCC(=O)Nc1ccccc1`: the fluorescence intensity is 5420.

With `CC1COC2C(O1)N(S(C)(=O)=O)CCN2S(C)(=O)=O` (configuration not stated), the fluorescence intensity is 25700 (active).

Regarding `CC1=C(C(=O)N(C)C)CC(CC(=O)NCCN2CCOCC2)C(=O)N1Cc1ccccc1` (configuration not stated), the fluorescence intensity was 3750.

In the case of `CCOCCCN1C(=O)CN(C2CCCCC2)C(=O)C1c1ccc(OCC)c(OC)c1` (configuration not stated), the fluorescence intensity was 15500.

In the case of `CCCN(CCC)CCNC(=O)c1cc2c(C)nc3ccccc3c2o1`, the fluorescence intensity is 23700 (active).

With `Cc1ccc(NC(=O)NC(=O)c2ccccc2)cc1F`, the fluorescence intensity was 4110.

With `COc1ccc2nc(-c3ccccn3)ccc2c1`, the fluorescence intensity is 4000.

Regarding `CCOC(=O)C1(CCOC)CCN(Cc2ccc(C(=O)OC)cc2)CC1`, the fluorescence intensity was 4510.

Take `CCCCCOC(=O)C1=C(C)Nc2nnnn2C1c1ccc(OC)c(OC)c1OC` (configuration not stated): the fluorescence intensity is 21200 (active).

On to `COc1ccc(C2OC(CCc3ccccc3)Cc3[nH]c(=S)[nH]c(=O)c32)cc1` (configuration not stated), for which the fluorescence intensity is 5590.

Turning to `C=CCn1c(SCC(=O)NC(=O)Cc2ccccc2)nc2ccccc2c1=O`, the fluorescence intensity was 8750.

For the compound `C=CCNC(=O)c1ccccc1SCc1c(C)noc1C`, the fluorescence intensity was 5700.

`CC1Cc2[nH][nH]c(=O)c2C(C2CCCC2)O1` (configuration not stated): the fluorescence intensity was 6280.
